In PubChem BioAssay (EPA / NIEHS):
Calls of active or inactive are those of the source. Rule for the calls: active = hit-call score of the fitted dose curve at least 0.9, where 1 is the maximum; inactive = score below 0.9.

Assay: ATG_RORE_CIS: Attagene CIS-FACTORIAL HepG2 Assay for human RAR-related Orphan Receptor Element (RORE) (AID 2282959)
Conditions: HepG2 Attagene cis-factorial RORE reporter, mRNA; actives raise or lower the signal
Protocol: ATG_CIS is a cell-based, multiplexed-readout assay that uses HepG2, a human liver cell line, with measurements taken at 24 hours after chemical dosing in a 24-well plate.ATG_RORE_CIS is one of 52 assay component(s) measured or calculated from the ATG_CIS assay. It is designed to make measurements of mRNA induction, a form of inducible reporter, as detected with fluorescence intensity signals by Reverse transcription polymerase chain reaction (RT-PCR) and Capillary electrophoresis technology.Data from the assay component ATG_RORE_CIS was analyzed into 1 assay endpoint. This assay endpoint, ATG_RORE_CIS, was analyzed with bidirectional fitting relative to DMSO as the negative control and baseline of activity. Using a type of inducible reporter, measures of mRNA for gain or loss-of-signal activity can be used to understand the reporter gene at the transcription factor-level as they relate to the gene RORA and RORB and RORC. Furthermore, this assay endpoint can be referred to as a primary readout, because this assay has produced multiple assay endpoints where this one serves a reporter gene function. To generalize the intended target to other relatable targets, this assay endpoint is annotated to the nuclear receptor intended target family, where the subfamily is orphan.
Human liver HepG2 cells are transiently transfected with multiple reporter transcription units (MRTUs) in 6-well plates using FuGene 6 reagent (Roche; 3 ml FuGene/1 mg DNA). The MRTU constructs are regulated by a cis-regulating element (promoter). […] A major difference between the CIS and TRANS system is that in CIS activities of endogenous TFs are measured, whereas the TRANS assay evaluates changes in activities of exogenous, chimeric NR-Gal4 proteins. […] At the end of 24 hour incubation, total RNA was isolated using TriZol reagent (Invitrogen). The isolated RNA is then reverse-transcribed using oligo(dT) primer and Mo-MLV reverse transcriptase (Invitrogen) with DNAse I (Ambion) treatment for 30 min. The one-tenth of the produced cDNA was amplified by PCR using Taq DNA polymerase (Invitrogen) and two reporter sequence-specific primers. The PCR products were fluorescently labeled by primer extension with 6-arboxyfluorescein (6-FAM) 5'-labeled reporter sequence-specific primer (2 min at 95 C, 20 s at 68 C and 10 min at 72 C) and these products were digested with 5U of HpaI (New England Biolabs) for 2h at 37 C. The fragments were purified using Qiaquick PCR columns (Qiagen), analyzed on an ABI 3130xL genetic analyzer (Applied Biosystems) with peak positions identified by using a set of X-rhodamine (ROX)-labeled MapMarker1000 molecular weight standards (BioVentures). The raw capillary electrophoresis data was processed using Attagraph software (Attagene).

Row | Structure (SMILES) | outcome | AC50
1 | CN(C)C(=O)Nc1ccc(Oc2ccc(Cl)cc2)cc1 | inactive | 
2 | Nc1c(S(=O)(=O)O)cc(Br)c2c1C(=O)c1ccccc1C2=O |  | 100 µM (active)
3 | FC(F)(F)COCC(F)(F)F | inactive | 
4 | CCOC(=O)c1ccc(N)cc1 | inactive | 
5 | CC1=CC[C@@]23C[C@@H]1C(C)(C)[C@@H]2CC[C@H]3C | inactive | 
6 | CCOC(=O)C(C#N)=C(c1ccccc1)c1ccccc1 |  | 17.4 µM (active)
7 | O=C(O)c1cccnc1C(=O)O | inactive | 
8 | CCCC(=O)OCCc1ccccc1 | inactive | 
9 | CC(C)=CCCC(C)CC(=O)O (stereo not given) | inactive | 
10 | CCCC1O[C@@H]2C[C@H]3[C@@H]4CCC5=CC(=O)C=C[C@]5(C)[C@H]4[C@@H](O)C[C@]3(C)[C@]2(C(=O)CO)O1 (stereo not given in full) | inactive | 
11 | Oc1ccc2cc(SSc3ccc4cc(O)ccc4c3)ccc2c1 |  | 33.5 µM (active)
12 | COC(=O)C=C(C)CCC=C(C)C | inactive | 
13 | COC(=O)c1cccnc1 | inactive | 
14 | CCCCC1(COC(=O)CCC(=O)O)C(=O)N(c2ccccc2)N(c2ccccc2)C1=O | inactive | 
15 | C=CC(=O)OCCCC | inactive | 
16 | c1ccc2[nH]cnc2c1 | inactive | 
17 | C=C(C)CNCC | inactive | 
18 | CN(C)c1ccncc1 | inactive | 
19 | Cc1cc(=O)oc2cc(N(C)C)ccc12 | inactive | 
20 | CC(=O)O[C@@H]1C[C@@H]2CC[C@@]1(C)C2(C)C | inactive | 

Row | Structure (SMILES) | outcome | AC50
21 | CCOc1ccccc1O | inactive | 
22 | N#Cc1ccc(CC(=O)c2cccc(C(F)(F)F)c2)cc1 | inactive | 
23 | O=P(O)(O)O | inactive | 
24 | Cc1ccc(N)c(S(=O)(=O)O)c1 | inactive | 
25 | CCCC[O][Al]([O]CCCC)[O]CCCC | inactive | 
26 | C[C@H](CCC(=O)NCC(=O)O)[C@H]1CC[C@H]2[C@@H]3[C@H](O)C[C@@H]4C[C@H](O)CC[C@]4(C)[C@H]3C[C@H](O)[C@]12C | inactive | 
27 | C[Si]1(C)O[Si](C)(C)O[Si](C)(C)O1 | inactive | 
28 | CCOC(=O)CN | inactive | 
29 | OCC#CCO | inactive | 
30 | CCc1ccc(O)c(OC)c1 | inactive | 
31 | O=C(O)CCCCCCCCCCCC(=O)O | inactive | 
32 | CCCCCCCC(=O)OCC(O)CO (stereo not given) | inactive | 
33 | N#Cc1cscn1 | inactive | 
34 | CCC(C)S (stereo not given) | inactive | 
35 | Clc1cc(Cl)c(-c2c(Cl)c(Cl)cc(Cl)c2Cl)cc1Cl | inactive | 
36 | CCCN(CCC)S(=O)(=O)c1ccc(C(=O)O)cc1 | inactive | 
37 | C=CCCCCCCCCCC | inactive | 
38 | CCN(CC)C(=O)N(CC)CC | inactive | 
39 | CCNCCO | inactive | 
40 | O=C(c1ccccc1)C(O)c1ccccc1 (stereo not given) | inactive | 
